# According to PubChem BioAssay (Tox21):
# Where “and” joins values, the source holds several entries; their conditions need not be identical. Equal values may be shown once. Inconclusive results are not listed. Where a call stands in place of a potency, no number is given. Calls of active or inactive are those of the source. Calls come from the whole dose curve.
# Assay: p53 small molecule agonists, cell-based qHTS assay with human liver microsomes (AID 1963577)
# Conditions: HCT-116 p53RE-bla with human liver microsomes, ratio, 16 h; series mostly up to 66 µM
# Summary of the method: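 p53RE-bla cells; 5 h settle, 37 C/5% CO2; cpd + HLM 0.5 mg/mL + NADPH 0.5 mg/mL (final); 16 h 37 C; LiveBLAzer 2 h RT dark; fluorescence readout.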
# Potency is the fitted concentration of half-maximal effect.
row,SMILES,Potency
1,CCOC(=O)CC(SP(=S)(OC)OC)C(=O)OCC (stereo not drawn),inactive
2,COC(=O)c1ccccc1C(=O)OC,inactive
3,CCBr,inactive
4,COP(=O)(OC)C(O)C(Cl)(Cl)Cl (stereo not drawn),1.46 µM (active)
5,O=C(O)C1C2CCC(O2)C1C(=O)O (stereo not drawn),inactive
6,C[C@]12CCC(=O)C(O)=C1CC[C@@H]1[C@@H]2CC[C@]2(C)C(=O)CC[C@@H]12,inactive
7,CC(C)Oc1cc(-n2nc(C(C)(C)C)oc2=O)c(Cl)cc1Cl,inactive
8,CCCCCCCCCc1ccc(O)cc1,inactive
9,CCCC(=O)Cl,inactive
10,CC(C)=CC1C(C(=O)OCc2cccc(Oc3ccccc3)c2)C1(C)C (stereo not drawn),inactive
11,[N-]=[N+]=CC(=O)OC[C@H](N)C(=O)O,inactive
12,Nc1c(Oc2ccccc2)cc(O)c2c1C(=O)c1ccccc1C2=O,inactive
13,Fc1cc(Br)ccc1CBr,inactive
14,CC1=C(C(=O)Nc2ccccc2)SCCO1,inactive
15,OC(c1ccc(Cl)cc1)(c1cncnc1)c1ccccc1Cl (stereo not drawn),inactive
16,ClCCN1CCCC1,inactive
17,Oc1ccc(C(c2ccc(O)cc2)(C(F)(F)F)C(F)(F)F)cc1,inactive
18,COP(=S)(OC)Oc1ccc(SC)c(C)c1,inactive
19,CCC[CH2][Sn]([Cl])([Cl])[CH2]CCC,inactive

row,SMILES,Potency
1,CNC(=O)Oc1cccc2c1OC(C)(C)O2,inactive
2,C=CCCl,inactive
3,CC(C)NC(=O)N1CC(=O)N(c2cc(Cl)cc(Cl)c2)C1=O,inactive
4,O=C(O)C(F)(F)C(F)(F)C(F)(F)C(F)(F)C(F)(F)C(F)(F)C(F)(F)C(F)(F)C(F)(F)C(F)(F)F,inactive
5,O=NN1CCCCCCC1,inactive
6,N#CC(Cl)Cl,inactive
7,C#CCOC(C(=O)OCCN(C)C)(c1ccccc1)c1ccccc1,inactive
8,CCOP(=O)(OCC)Oc1ccc([N+](=O)[O-])cc1,654 nM (active) and 513 nM (active)
9,CCC(=O)OC1(c2ccccc2)CCN(C)CC1,inactive
10,C=CCc1ccccc1O,inactive
11,C[C@]12CCC(=O)C=C1CC[C@@H]1[C@@H]2CC[C@]2(C)C(=O)CC[C@@H]12,inactive
12,C[C@]12CC[C@H]3[C@@H](CCC4=CC(=O)CC[C@@H]43)[C@@H]1CC[C@@H]2O,inactive
13,[O]=[Cr](=[O])([OH])[O][Cr](=[O])(=[O])[OH],inactive
14,CCCC1COC(Cn2cncn2)(c2ccc(Cl)cc2Cl)O1 (stereo not drawn),inactive
15,ClC1=C(Cl)C2(Cl)C3C(Cl)C=CC3C1(Cl)C2(Cl)Cl (stereo not drawn),inactive
16,O=P(Oc1ccccc1)(Oc1ccccc1)Oc1ccccc1,inactive
17,Cl/C=C\C[N+]12CN3CN(CN(C3)C1)C2,inactive
18,CNC(=S)S,inactive
19,CCCCCCCCCCCCCC[P+](CCCCCC)(CCCCCC)CCCCCC,inactive
